Measurements: article PMC4552634, “A New Set of Chemical Starting Points with Plasmodium falciparum Transmission-Blocking Potential for Antimalarial Drug Discovery” (PLoS ONE, 2015)
Among all 13,000 compounds or so, about 3,200 (25%) showed an effect of 50% or more. The list shows a part of the results.

test system: P. falciparum stage V gametocytes; set-up: BacTiter-Glo ATP luminescence viability of purified stage V gametocytes in 384-well plates, per cent inhibition versus DMSO; details: 48 h, 5 µM; inhibitor

| Compound | % Inhibition [%] |
| --- | --- |
| Cc1ccc(NC(=O)N2CCC(n3c(-c4ccccc4)nc4cccnc43)CC2)cc1F [TCMDC-124742] | 24.56 |
| O=C(/C=C/c1ccc(Cl)c(Cl)c1)NCCC(CN1CCC(c2c[nH]c3ccccc23)CC1)c1ccccc1 (centres unmarked) [TCMDC-139621] | 20.48 |
| N#Cc1cccc(C(O)C2CN(CCC3CCCCC3)CCC2(O)c2ccccc2)c1 (centres unmarked) [TCMDC-131999] | -28.27 |
| O=C(Nc1cc(F)cc(F)c1)N[C@H]1CCN(CCCCCNC(=O)C2CC2c2ccc(Cl)c(Cl)c2)C1 (some centres unmarked) [TCMDC-136263] | 23.53 |
| C#CCCC(=O)Nc1cccc(-c2cccc(-c3nc4c(C)cccc4[nH]3)c2)c1 [TCMDC-136857] | 61.5 |
| CC(C)Sc1nc2c(c(=O)n1Cc1ccco1)C1(CCCC1)Cc1ccccc1-2 [TCMDC-125844] | 9.662 |
| Cc1cccc(-c2nc(Nc3ccncc3)c3ccc([N+](=O)[O-])cc3n2)n1 [TCMDC-134702] | 85.91 |
| CN1CCCN(Cc2ccc(-c3cccc(NC(=O)c4cccc(F)c4)c3)cc2)CC1 [TCMDC-132646] | -5.89 |
| OCCN1CCN(C(=S)Nc2ccccc2)CC1 [TCMDC-123846] | -8.492 |
| COc1cc(C2=NN(S(=O)(=O)c3c(C)cc(C)cc3C)CCCC2)ccc1Cl [TCMDC-136217] | 20.4 |
| O=c1cc(NCCCNCc2ccc(C(F)(F)F)s2)[nH]c2ccccc12 [TCMDC-140767] | -70.92 |
| Cc1cc(O)c(CN(C)Cc2ccc3c(c2)OCO3)cc1C(C)C [TCMDC-124881] | 27 |
| O=C(Nc1ccc(Cl)cc1)Nc1cccc(-c2cccc(-c3nc4ccc(F)cc4[nH]3)c2)c1 [TCMDC-133185] | -67.78 |
| COc1ccc(CN2CCN(Cc3cc(Cl)ccc3O)CC2CCO)c(C)c1C (stereo not drawn) [TCMDC-124638] | -22.47 |
| COc1ccc(NC(=O)/C=C/c2ccccc2Cl)cc1OCCN1CCC(N2CCCC2)CC1 [TCMDC-140919] | -16.17 |
| OC(CNc1ccnc(Nc2cccc(Cl)c2)n1)c1ccc(C(F)(F)F)cc1 (stereo not drawn) [TCMDC-136596] | -49.28 |
| O=C(Nc1cc(=O)[nH]c2nc(-c3ccccc3)nn12)C1CCCCC1 [TCMDC-125474] | 2.661 |
| Cc1cccc2nc(-c3ccc(-c4ccc(CN5CCN(CC6CCCN(C)C6)CC5)cc4)s3)[nH]c12.O=C(O)C(F)(F)F (centres unmarked) [TCMDC-133899] | 90.54 |
| Cc1cc(NS(=O)(=O)c2cccc(C(C)N3CCC(N4CCCC4)CC3)c2)ccc1C(C)C (centres unmarked) [TCMDC-133708] | 8.518 |
| O=C(Nc1ccc(-c2nc3ccccc3[nH]2)cc1)C1CCCN(CC2CC2)C1 (centres unmarked) [TCMDC-124656] | -0.844 |
| CN(C)c1ccc(-c2csc(C(=O)NC3CCCCN(CCC(C)(C)C)C3)c2)cc1 (stereo not drawn) [TCMDC-134487] | -62.75 |
| Fc1cccc(COc2ccc(Nc3ncnc4sc(C#C[C@H]5CCCN5)cc34)cc2F)c1 [TCMDC-134429] | -0.575 |
| C(=Cc1nc2ccccc2s1)c1ccc2c(c1)OCCO2 [TCMDC-124539] | 68.35 |

| Compound | % Inhibition [%] |
| --- | --- |
| COc1ccccc1-c1[nH]c2ccccc2c1CN1CCC(c2c(C)cccc2C)CC1 [TCMDC-141628] | 83.13 |
| Cc1nc2nc(N)nc(N)c2c(C)c1Cc1ccccc1Br [TCMDC-137242] | -1.627 |
| Cn1c(NC(=O)C2CCCN(C(=O)c3ccc(O)c(-c4ccc(Cl)c(Cl)c4)c3)C2)nc2ccccc21 (centres unmarked) [TCMDC-140896] | 30.61 |
| Cc1cc(C)c2[nH]cc(C(=O)O)c(=O)c2c1 [TCMDC-123953] | 3.462 |
| O=C(Nc1ccc(-c2nc3ccccc3[nH]2)cc1)C1CCCN(C2CCC2)C1 (stereo not drawn) [TCMDC-124687] | -67.58 |
| Cc1cc(C2CCN(CCCCNC(=O)c3ccc(NC(=O)c4ccc(Cl)cc4)cc3)CC2)c(C)cc1OCc1cccnc1 [TCMDC-138318] | -16.74 |
| COc1ccccc1C(C)NCC(=O)Nc1cc(C(F)(F)F)ccc1Cl (stereo not drawn) [TCMDC-125041] | -2.208 |
| CCN(CC)CCN(Cc1ccc(-c2ccc(C#N)cc2)cc1)C(=O)Cn1c(CCc2cccc(F)c2F)nc(=O)c2ccccc21 [TCMDC-141150] | 0.7472 |
| COc1cc2nc(NCCc3cccc(Cl)c3)nc(NCc3ccccc3)c2cc1OC [TCMDC-135266] | 90.56 |
| O=C(Nc1cccc(F)c1)N1CCC(NS(=O)(=O)c2ccc(Br)cc2)CC1 [TCMDC-139438] | 2.418 |
| CS(=O)(=O)c1ccc(-c2cnc(N)c(-c3cccc(CO)c3)c2)cc1 [TCMDC-133352] | 33.58 |
| Cn1c(Nc2cc(C(C)(C)C)on2)nc2cc(Nc3ccnc(Nc4cccc(CS(C)(=O)=O)c4)n3)ccc21 [TCMDC-141893] | 24.31 |
| COc1cccc2cc(C(=O)N[C@@H](CC(C)C)C(=O)N[C@H](/C=N/NC(=O)N3CCN(C)CC3)CCc3ccccc3)oc12 [TCMDC-136052] | 37.67 |
| CCc1nc2nc(C)cc(Nc3ccc(F)c(Cl)c3)n2n1 [TCMDC-124770] | 1.315 |
| Cc1cc(N[C@@H](Cc2ccccc2)C(=O)NCc2cccs2)nc(NCCc2ccc(F)cc2)n1 [TCMDC-134787] | 66.5 |
| CCn1ccc2c(N3CCCS3(=O)=O)cc(C(=O)N[C@@H](Cc3ccccc3)[C@H](O)CNC(C)(C)CCCC(C)C)cc21 [TCMDC-135312] | 65.79 |
| COc1ccc(Nc2nccc(N3CCC(NC(=O)Nc4cccc(OC)c4)C3)n2)cc1 (centres unmarked) [TCMDC-133616] | -47.96 |
| O=S(=O)(Nc1ccc(CCN2CCCCC2CCN2CCCC2)cc1)c1ccc(-c2ccccc2)cc1 (stereo not drawn) [TCMDC-134095] | 70.29 |
| C[C@@H](Oc1cc(-n2cnc3ccc(OCC4CCN(S(C)(=O)=O)CC4)cc32)sc1C(N)=O)c1ccccc1C(F)(F)F [TCMDC-135685] | 34.9 |
| CN(C)CCN(C)Cc1nc(-c2ccc3c(Nc4ccc(Oc5ccccc5)cc4)ccnc3c2)cs1 [TCMDC-138408] | 77.6 |
| CCCCCN1CCC(CNS(=O)(=O)c2ccc(C(=O)Nc3cccc(C(F)(F)F)c3)cc2)CC1 [TCMDC-132775] | -3.109 |
| COc1cc2nccc(Nc3ccc(Oc4ccccc4)cc3)c2cc1OC.Cl [TCMDC-131917] | -23.95 |
| CCn1ccc2c(N3CCCC3=O)cc(C(=O)N[C@@H](Cc3ccccc3)[C@H](O)CNC(C)(C)CCCC(C)C)cc21 [TCMDC-135313] | 55.34 |

| Compound | % Inhibition [%] |
| --- | --- |
| CC(C)CNCc1cccc(-c2cccc(CNC3CCN(Cc4ccccc4)CC3)c2)c1 [TCMDC-140479] | 106.4 |
| Cc1cc(C(F)(F)F)n2nc(C3CCN(Cc4cc(C)c(O)c(C)c4)C3)cc2n1 (stereo not drawn) [TCMDC-124827] | 92.15 |
| CN1CCN(c2ccnc3ccc(NC(=O)Nc4ccc5c(c4)CCC5=O)cc23)CC1 [TCMDC-139266] | 0.4556 |
| CCCCCCN1CCC(NCc2cccc(-n3ccnc3)c2)CC1 [TCMDC-141664] | 11.65 |
| Clc1ncnc2scc(-c3ccc(Br)cc3)c12 [TCMDC-125318] | -35.26 |
| O=C(N[C@H]1CCN(Cc2ccc(OCCCN3CCCCC3)cc2)C1)c1ccc(Oc2ccccc2)cc1 [TCMDC-141773] | 88.22 |
| CC(C)n1ncc2c(C(=O)Nc3ccc(C#N)c(Cl)c3)cc(C3CC3)nc21 [TCMDC-125244] | -17.87 |
| O=C(Cc1cccc2ccccc12)NC1CCN(c2ccnc3cc(Cl)ccc23)C1 (centres unmarked) [TCMDC-133666] | -21.93 |
| Cn1ccnc1-c1nc2ccccn2c1NCC(=O)Nc1ccccc1N1CCCCC1 [TCMDC-133801] | -70.89 |
| O=S(=O)(NCCN1CCCC1)c1ccc(-c2ccc(CNCc3ccc(F)cc3)cc2)cc1F [TCMDC-132287] | 42.7 |
| CN1CCCc2ccc(NC(=O)c3cnc(-c4ccccc4)cn3)cc21 [TCMDC-141218] | -34.46 |
| c1ccc2c(CNc3ccnc(NCc4cccc5ccccc45)n3)cccc2c1 [TCMDC-131861] | 43.11 |
| CC(C)COc1ccc(Cl)cc1Cc1nc(-c2nc3ccc(CN4CCCCC4)cc3[nH]2)co1 [TCMDC-136811] | -22.76 |
| O=c1cc(NCCCNCc2cccc(Oc3ccccc3)c2)[nH]c2ccccc12 [TCMDC-139309] | 31.54 |
| CC(N)(Cc1ccc(O)cc1)c1nn[nH]n1 (stereo not drawn) [TCMDC-131387] | -7.705 |
| COc1ccc(CNCc2ccccc2)cc1-c1ccc(S(=O)(=O)NCCN2CCCC2)c(F)c1 [TCMDC-132265] | 101.3 |
| CNC(=O)c1cc(NCCCNCc2ccc(Cl)c(C(F)(F)F)c2)nc2ccccc12 [TCMDC-141082] | 72.56 |
| Cc1[nH]c(C)c(-c2ccc(Oc3ccc([S+](C)[O-])cc3)cc2)c(=O)c1Br (centres unmarked) [TCMDC-137400] | 34.54 |
| CC(C)CNCc1ccc(-c2ccc(CN(C(=O)NCCc3ccccc3)C3CCN(Cc4ccccc4)CC3)cc2)cc1 [TCMDC-140623] | 92.24 |
| Cc1ccc(NC(=O)Nc2ccc(Cl)cc2)cc1-c1ccc(C(=O)Nc2ccncc2)cc1 [TCMDC-133702] | -59.17 |
| CCC[C@@H]([C@@H](Cc1ccc(C)s1)C(=O)N[C@@H](CNC(C)=O)C(=O)Nc1nccs1)N(O)C=O [TCMDC-138137] | -97.54 |
| CCc1c[nH]c2c(N3CCCS3(=O)=O)cc(C(=O)N[C@@H](Cc3ccccc3)[C@H](O)CNC3CCCCC3)cc12 [TCMDC-135169] | 49.22 |
